Data as given in the supplement of paper PMC11732987, “Enantioselective OTUD7B fragment discovery through chemoproteomics screening and high-throughput optimisation” (Communications Chemistry, 2025).

Assays:
Assay in all cases: log2 ratio of Biotin-Ahx-Ub-VS probe labelling (fragment/DMSO); higher = less target engagement (more negative = stronger competition), active = hit call of the paper (q ≤ 0.05, log2 ratio ≤ -1)
Details in all cases: compound concentration: 200 uM; treatment time: 3 h
USP42 = target: T1, USP42 (UniProt Q9H9J4)
T1 sequence (whole entry): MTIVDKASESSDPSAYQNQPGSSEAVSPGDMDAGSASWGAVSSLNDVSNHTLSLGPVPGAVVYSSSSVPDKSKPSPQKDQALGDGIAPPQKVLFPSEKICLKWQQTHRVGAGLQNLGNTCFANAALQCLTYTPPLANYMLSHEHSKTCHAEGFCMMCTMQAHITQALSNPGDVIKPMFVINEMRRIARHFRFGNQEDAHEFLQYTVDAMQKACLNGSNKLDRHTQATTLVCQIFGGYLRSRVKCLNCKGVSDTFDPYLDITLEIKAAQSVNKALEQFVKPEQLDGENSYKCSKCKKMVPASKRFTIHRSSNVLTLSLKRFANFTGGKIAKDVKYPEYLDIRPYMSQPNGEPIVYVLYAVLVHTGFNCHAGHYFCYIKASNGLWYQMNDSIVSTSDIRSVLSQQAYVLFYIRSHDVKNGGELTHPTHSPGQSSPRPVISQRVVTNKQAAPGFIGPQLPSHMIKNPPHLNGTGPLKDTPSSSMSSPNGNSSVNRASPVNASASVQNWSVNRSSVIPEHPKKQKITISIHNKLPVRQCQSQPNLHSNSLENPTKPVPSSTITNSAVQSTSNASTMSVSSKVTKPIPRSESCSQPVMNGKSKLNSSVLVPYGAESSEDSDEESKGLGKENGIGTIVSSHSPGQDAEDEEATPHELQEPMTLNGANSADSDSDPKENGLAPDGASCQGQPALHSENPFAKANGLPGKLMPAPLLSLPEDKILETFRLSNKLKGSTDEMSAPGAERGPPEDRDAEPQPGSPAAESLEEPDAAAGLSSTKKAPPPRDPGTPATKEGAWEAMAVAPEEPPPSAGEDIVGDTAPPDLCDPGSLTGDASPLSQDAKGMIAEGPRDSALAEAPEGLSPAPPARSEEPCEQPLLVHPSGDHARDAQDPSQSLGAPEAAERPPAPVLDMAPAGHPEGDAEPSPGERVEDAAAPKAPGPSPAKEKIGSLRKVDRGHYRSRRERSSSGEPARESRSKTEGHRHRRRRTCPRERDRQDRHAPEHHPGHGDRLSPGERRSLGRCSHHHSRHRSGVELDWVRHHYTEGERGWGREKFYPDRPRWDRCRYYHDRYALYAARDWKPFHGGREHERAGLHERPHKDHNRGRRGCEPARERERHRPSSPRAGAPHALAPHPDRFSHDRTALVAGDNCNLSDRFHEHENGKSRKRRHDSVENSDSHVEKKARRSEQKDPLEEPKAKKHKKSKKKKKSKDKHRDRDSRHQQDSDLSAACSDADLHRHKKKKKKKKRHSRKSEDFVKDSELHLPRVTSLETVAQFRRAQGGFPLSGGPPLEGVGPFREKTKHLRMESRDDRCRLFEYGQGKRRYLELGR
Summary of the method: (§1)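 Labelled DUBs from HEK293T lysate were NeutrAvidin-enriched, digested with LysC and trypsin, and run by diaPASEF LC-MS/MS. Before that, each 495 µg sample in Tris/CHAPS/IGEPAL buffer with protease inhibitors was treated in triplicate with fragment at 200 µM or vehicle for 3 h, then with Biotin-Ahx-Ub-VS at 0.5 µM final for 1 h. Values are average log2 ratios of fragment over vehicle by unpaired t-test, based on global-median-normalised Spectronaut label-free quantities from proteins with ≥2 unique peptides.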

USP46 = USP46 (UniProt P62068)
Summary of the method: as §1

USP47 = target: T2, USP47 (UniProt Q96K76)
T2 sequence (whole entry): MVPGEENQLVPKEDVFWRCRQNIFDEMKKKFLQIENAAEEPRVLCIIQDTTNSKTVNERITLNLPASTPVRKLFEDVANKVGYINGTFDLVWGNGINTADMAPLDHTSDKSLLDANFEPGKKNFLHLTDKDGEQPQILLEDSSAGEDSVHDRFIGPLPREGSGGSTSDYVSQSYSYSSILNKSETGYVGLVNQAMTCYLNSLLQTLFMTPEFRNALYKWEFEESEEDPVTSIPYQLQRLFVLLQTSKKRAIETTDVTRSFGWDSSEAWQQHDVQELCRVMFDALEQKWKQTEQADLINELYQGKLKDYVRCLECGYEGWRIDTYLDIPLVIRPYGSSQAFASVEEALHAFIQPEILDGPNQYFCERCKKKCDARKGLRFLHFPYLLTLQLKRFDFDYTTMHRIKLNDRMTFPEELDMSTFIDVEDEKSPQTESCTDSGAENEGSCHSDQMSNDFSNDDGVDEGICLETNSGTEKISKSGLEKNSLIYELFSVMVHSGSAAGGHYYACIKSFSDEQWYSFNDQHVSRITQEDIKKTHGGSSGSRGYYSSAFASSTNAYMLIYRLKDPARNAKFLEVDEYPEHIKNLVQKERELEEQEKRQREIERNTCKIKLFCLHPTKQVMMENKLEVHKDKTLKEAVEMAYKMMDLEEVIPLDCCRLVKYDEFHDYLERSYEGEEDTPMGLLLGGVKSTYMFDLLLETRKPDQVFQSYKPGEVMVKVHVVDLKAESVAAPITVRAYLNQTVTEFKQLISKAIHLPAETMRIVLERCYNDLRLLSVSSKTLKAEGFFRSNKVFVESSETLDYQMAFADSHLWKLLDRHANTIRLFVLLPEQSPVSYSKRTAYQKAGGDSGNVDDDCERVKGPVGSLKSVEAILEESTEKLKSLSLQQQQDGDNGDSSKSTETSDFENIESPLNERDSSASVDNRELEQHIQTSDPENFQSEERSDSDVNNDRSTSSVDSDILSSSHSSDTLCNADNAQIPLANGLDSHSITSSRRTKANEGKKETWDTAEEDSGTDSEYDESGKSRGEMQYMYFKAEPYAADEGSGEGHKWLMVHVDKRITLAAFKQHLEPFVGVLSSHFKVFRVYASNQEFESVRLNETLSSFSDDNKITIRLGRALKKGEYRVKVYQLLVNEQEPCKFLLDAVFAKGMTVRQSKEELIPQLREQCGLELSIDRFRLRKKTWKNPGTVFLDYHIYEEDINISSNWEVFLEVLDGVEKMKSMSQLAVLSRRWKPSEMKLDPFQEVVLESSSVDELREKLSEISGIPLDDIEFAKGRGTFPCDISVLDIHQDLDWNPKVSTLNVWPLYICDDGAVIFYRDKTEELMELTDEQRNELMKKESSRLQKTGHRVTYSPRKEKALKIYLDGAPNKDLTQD
Summary of the method: as §1

USP48 = target: T3, USP48 (UniProt Q86UV5)
T3 sequence (whole entry): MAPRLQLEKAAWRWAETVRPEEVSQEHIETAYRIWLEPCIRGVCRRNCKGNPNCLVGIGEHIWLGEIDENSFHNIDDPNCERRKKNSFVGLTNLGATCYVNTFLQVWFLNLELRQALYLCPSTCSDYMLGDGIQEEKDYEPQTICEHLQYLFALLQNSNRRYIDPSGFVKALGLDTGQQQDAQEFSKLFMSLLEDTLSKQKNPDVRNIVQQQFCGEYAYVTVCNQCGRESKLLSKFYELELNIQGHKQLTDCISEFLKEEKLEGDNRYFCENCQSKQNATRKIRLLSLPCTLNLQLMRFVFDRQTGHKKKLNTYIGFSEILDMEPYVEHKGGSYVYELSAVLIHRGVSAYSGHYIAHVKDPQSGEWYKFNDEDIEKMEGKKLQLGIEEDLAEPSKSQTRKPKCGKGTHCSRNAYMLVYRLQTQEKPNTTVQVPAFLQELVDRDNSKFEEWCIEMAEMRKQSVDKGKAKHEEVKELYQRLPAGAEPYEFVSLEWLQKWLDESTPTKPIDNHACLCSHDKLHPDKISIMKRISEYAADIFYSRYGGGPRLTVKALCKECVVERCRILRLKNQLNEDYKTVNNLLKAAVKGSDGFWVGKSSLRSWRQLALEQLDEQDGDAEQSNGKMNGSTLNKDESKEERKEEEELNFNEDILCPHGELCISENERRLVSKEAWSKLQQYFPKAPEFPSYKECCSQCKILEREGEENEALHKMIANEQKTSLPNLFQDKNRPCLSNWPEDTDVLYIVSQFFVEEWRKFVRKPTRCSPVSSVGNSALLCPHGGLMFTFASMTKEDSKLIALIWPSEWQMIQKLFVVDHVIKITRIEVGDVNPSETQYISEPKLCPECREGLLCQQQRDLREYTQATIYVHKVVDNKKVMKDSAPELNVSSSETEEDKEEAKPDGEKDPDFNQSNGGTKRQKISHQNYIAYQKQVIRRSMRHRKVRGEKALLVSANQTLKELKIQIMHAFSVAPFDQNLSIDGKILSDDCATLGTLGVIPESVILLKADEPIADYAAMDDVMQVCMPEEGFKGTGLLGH
Summary of the method: as §1

USP5 = target: T4, USP5 (UniProt P45974)
T4 sequence (whole entry): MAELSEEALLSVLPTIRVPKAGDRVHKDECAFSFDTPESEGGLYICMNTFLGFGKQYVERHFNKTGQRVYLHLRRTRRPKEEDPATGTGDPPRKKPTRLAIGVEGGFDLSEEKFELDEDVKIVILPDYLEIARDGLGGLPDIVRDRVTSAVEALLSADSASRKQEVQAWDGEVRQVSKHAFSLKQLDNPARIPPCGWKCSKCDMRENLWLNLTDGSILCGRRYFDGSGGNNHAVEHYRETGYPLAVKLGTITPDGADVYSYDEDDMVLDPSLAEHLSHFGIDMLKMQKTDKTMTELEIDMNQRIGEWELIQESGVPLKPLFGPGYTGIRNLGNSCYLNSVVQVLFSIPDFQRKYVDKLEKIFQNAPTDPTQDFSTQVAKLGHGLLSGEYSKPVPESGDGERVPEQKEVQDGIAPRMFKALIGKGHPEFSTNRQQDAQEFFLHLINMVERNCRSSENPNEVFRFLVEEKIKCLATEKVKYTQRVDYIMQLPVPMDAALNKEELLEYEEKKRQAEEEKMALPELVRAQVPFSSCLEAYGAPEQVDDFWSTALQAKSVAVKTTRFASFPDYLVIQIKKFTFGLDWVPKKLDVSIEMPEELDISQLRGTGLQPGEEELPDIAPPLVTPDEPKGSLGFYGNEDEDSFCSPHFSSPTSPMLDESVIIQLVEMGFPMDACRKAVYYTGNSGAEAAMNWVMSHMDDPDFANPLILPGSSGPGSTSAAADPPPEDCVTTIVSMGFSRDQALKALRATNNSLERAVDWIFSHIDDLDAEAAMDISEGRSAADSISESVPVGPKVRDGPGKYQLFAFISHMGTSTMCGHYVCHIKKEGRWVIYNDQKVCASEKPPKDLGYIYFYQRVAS
Summary of the method: as §1

USP54 = USP54 (UniProt Q70EL1)
Summary of the method: as §1

USP7 = USP7 (UniProt Q93009)
Summary of the method: as §1

USP8 = target: T5, USP8 (UniProt P40818)
T5 sequence (whole entry): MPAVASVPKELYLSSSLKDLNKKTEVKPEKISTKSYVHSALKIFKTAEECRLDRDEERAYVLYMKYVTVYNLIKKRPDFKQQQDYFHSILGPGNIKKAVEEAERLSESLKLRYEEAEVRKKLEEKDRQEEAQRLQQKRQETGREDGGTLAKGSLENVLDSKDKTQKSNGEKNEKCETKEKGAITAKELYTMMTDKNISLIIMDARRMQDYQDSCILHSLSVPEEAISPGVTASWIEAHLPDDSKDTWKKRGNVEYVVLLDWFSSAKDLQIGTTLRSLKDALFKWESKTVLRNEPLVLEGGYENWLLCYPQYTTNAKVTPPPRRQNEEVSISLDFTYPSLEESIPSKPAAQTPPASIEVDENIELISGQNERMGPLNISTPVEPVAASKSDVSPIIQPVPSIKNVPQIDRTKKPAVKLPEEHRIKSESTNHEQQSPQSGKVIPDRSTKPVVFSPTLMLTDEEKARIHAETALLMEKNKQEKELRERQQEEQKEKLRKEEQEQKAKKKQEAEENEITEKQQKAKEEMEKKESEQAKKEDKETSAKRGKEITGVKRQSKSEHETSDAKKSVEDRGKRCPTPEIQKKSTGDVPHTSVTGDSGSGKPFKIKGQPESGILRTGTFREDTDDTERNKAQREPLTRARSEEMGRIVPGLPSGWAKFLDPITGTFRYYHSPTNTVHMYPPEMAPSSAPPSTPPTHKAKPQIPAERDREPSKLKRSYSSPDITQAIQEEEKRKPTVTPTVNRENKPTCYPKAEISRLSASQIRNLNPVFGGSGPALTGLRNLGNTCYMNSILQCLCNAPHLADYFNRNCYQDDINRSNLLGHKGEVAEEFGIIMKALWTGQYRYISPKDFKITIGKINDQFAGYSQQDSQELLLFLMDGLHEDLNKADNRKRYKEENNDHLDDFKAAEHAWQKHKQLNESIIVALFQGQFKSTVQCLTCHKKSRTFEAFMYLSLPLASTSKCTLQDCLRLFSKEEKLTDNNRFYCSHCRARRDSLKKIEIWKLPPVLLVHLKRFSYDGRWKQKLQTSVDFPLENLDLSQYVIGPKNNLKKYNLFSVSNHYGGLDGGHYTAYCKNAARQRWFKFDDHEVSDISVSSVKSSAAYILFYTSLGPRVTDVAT
Summary of the method: as §1

Measured: log2 ratio of Biotin-Ahx-Ub-VS probe labelling

Chain of USP7 (Q93009 whole entry, looked up): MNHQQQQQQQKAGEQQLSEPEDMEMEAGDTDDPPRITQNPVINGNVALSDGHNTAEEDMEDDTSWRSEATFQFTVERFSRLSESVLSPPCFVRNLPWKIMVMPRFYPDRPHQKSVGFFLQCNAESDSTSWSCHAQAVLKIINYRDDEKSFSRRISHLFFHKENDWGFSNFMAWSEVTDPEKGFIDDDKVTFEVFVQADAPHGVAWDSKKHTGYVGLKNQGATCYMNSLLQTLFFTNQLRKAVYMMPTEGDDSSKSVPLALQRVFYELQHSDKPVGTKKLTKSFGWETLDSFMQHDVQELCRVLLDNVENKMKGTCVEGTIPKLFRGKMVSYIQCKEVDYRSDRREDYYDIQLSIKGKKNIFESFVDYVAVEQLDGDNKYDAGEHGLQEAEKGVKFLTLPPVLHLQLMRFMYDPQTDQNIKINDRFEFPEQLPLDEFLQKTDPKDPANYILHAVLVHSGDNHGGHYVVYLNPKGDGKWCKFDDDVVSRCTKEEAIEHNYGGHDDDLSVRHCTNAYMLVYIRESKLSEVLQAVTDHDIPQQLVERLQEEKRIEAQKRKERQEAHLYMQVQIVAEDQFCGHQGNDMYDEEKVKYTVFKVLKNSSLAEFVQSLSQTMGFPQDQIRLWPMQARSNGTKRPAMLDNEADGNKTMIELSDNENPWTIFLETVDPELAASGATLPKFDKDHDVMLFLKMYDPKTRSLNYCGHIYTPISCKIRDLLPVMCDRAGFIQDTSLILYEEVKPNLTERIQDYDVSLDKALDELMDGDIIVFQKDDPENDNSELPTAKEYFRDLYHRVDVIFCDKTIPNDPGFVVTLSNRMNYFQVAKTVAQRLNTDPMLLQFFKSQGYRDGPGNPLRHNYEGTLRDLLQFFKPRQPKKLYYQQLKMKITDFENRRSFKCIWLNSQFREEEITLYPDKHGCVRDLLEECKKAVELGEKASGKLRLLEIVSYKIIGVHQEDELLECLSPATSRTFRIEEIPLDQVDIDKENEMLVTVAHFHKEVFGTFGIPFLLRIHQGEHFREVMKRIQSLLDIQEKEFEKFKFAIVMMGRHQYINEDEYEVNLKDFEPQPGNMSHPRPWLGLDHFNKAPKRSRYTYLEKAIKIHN
Chain of USP46 (P62068 whole entry): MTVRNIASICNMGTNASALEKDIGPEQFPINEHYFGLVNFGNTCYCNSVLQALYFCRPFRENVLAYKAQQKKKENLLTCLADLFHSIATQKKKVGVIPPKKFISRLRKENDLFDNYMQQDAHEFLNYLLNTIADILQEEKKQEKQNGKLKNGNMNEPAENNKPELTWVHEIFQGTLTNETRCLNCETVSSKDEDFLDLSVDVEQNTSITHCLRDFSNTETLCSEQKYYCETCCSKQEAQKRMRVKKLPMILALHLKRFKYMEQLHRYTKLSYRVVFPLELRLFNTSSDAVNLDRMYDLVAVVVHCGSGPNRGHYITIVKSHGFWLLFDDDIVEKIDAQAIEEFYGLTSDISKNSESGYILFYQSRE
Chain of USP54 (Q70EL1 whole entry): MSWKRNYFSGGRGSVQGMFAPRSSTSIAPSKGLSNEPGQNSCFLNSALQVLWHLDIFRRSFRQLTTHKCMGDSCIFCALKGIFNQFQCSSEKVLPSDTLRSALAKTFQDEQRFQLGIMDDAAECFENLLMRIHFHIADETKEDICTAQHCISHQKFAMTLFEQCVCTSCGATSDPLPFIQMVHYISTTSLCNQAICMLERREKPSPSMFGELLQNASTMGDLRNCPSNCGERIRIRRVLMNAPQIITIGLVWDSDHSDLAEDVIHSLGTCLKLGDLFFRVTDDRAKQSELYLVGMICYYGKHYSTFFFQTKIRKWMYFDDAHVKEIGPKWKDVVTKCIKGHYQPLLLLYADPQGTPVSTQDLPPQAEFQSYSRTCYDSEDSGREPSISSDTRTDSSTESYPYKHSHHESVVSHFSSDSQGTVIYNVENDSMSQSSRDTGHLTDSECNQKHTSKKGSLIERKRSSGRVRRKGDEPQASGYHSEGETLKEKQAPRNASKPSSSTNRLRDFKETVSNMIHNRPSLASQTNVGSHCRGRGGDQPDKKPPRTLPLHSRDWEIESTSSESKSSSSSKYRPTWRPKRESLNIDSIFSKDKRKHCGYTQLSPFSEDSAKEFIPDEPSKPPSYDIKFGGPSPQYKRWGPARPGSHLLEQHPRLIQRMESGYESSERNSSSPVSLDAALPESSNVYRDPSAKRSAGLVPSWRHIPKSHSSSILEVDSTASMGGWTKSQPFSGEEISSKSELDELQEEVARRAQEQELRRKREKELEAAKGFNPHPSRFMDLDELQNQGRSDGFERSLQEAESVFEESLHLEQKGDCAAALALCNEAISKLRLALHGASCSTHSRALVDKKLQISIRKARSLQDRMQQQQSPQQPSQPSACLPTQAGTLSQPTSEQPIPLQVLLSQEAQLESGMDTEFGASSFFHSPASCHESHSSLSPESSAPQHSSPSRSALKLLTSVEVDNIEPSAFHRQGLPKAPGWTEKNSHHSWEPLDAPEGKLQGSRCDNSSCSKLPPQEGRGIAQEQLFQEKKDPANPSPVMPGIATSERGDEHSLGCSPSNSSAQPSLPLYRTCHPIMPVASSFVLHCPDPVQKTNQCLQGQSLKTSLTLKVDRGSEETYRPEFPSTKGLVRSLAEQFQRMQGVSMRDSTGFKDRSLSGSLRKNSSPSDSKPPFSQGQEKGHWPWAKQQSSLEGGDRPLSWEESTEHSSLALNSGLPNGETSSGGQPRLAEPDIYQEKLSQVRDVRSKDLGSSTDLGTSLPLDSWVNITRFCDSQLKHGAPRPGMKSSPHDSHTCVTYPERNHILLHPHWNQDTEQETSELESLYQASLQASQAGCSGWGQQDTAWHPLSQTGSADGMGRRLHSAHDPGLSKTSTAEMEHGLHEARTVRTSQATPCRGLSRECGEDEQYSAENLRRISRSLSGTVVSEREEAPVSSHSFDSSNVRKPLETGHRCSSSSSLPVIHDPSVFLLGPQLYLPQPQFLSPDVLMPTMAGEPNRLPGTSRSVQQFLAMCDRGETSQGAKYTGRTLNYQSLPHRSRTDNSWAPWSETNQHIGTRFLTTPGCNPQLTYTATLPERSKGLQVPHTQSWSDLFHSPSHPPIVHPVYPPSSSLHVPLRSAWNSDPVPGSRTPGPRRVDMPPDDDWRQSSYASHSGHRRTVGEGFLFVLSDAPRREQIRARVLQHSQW

CN1C(=O)c2ccc(NC(=O)CCl)cc2C1=O
inactive: USP42 0.714 | USP46 -0.152 | USP47 -0.217 | USP48 -0.208 | USP5 -0.508 | USP54 0.112 | USP7 -0.743 | USP8 -0.236
